Laboratory results published in PubChem BioAssay (NCATS).
Inconclusive results are not listed. Values without a mark were called inactive. Activity calls are given as the source filed them. The call rests on the fitted dose curve; in most records, active means well fitted curve in the direction sought with a large enough effect; inconclusive means small, poorly fitted or top-dose-only effect, or another doubt; inactive means no such curve, though single readings can be large; an effect the other way counts as inactive or inconclusive.

How the values were obtained:
[1] = target: Cellular tumor antigen p53 (Homo sapiens) (UniProt P04637); experiment: Primary qHTS for small molecule compounds that upregulate eGFP-tagged delta133p53alpha (in N-terminal) cells. (AID 2060322); settings: NCI-H358 eGFP-delta133p53alpha fluorescence, 24 h; activation: active compounds read high; further: nearly all actives have a fitted effect of over 75% in size; further: potency means the concentration at half of the fitted maximal effect;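 on activation: series mostly up to about 56 µM; 0% = DMSO vehicle and 100% = reference activator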
Cellular tumor antigen p53 (Homo sapiens), sequence (P04637 whole entry, looked up): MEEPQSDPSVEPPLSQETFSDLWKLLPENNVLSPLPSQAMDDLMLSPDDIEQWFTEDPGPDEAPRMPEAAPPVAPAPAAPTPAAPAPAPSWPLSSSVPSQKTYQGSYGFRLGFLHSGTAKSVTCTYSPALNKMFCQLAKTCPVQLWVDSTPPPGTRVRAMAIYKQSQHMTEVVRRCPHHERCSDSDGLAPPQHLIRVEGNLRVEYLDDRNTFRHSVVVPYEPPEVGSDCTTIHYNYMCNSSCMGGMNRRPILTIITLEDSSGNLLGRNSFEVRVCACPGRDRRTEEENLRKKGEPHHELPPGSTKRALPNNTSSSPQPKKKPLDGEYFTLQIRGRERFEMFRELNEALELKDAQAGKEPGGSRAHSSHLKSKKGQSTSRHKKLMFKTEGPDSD
How it was run: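 NCI-H358 cells pre-induced 24 h with 10 ng/ml doxycycline to express N-terminal eGFP-delta133p53alpha, then dosed 24 h at 37C without doxycycline; fixed, Hoechst-stained, GFP intensity by laser scanning cytometry, normalized to DMSO (0%) and 57.5 uM 5-azacytidine (100%).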

[2] = target: Aldehyde dehydrogenase, mitochondrial (Homo sapiens) (UniProt P05091); experiment: qHTS for Inhibitors of the Aldehyde Dehydrogenase Family (ALDH2) Primary screen (AID 2061308);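 further: plate controls were vehicle for no effect and reference inhibitor for full effect; nearly all actives have a fitted effect of over 55% in size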

Compound	activation [1] [%]	Potency [2]	activity change, negative = inhibition [2]	Potency [1]
CC1(O)CCC2C(C(=O)O)=COC(OC3OC(CO)C(O)C(O)C3OC(=O)/C=C/c3ccc(O)cc3)C21 (centres undefined)	-16	inactive		
CC1CC2OCC3(O)CCC(O)C(C14CC(c1ccoc1)OC4=O)C23CO (centres undefined)	-6.11	inactive		
COc1cccc2cc3c(c(O[C@@H]4O[C@H](CO[C@@H]5O[C@H](CO)[C@@H](O)[C@H](O)[C@H]5O)[C@@H](O)[C@H](O)[C@H]4O)c12)C(C)OC3=O (some centres undefined)	3.57	inactive		
C=C1CC[C@@H]2[C@](C)(CO)[C@H](O)CC[C@@]2(C)[C@@H]1/C=C/C1=CCOC1=O	-12.2	inactive		
COc1cc(C[C@@]2(O)CO[C@@H](c3ccc(O[C@@H]4O[C@H](CO)[C@@H](O)[C@H](O)[C@H]4O)c(OC)c3)[C@H]2CO)ccc1O	-17	inactive		
CC1(C)C=Cc2c(ccc3c2[N+]([O-])=C2C3(O)CC34NC(=O)C5(CCCN5C3=O)CC4C2(C)C)O1 (centres undefined)	6.25	inactive		
NC(=O)[C@H](O[C@@H]1O[C@H](CO)[C@@H](O)[C@H](O)[C@H]1O)c1ccccc1	17.9	inactive		
COC(=O)C1=COC(O[C@@H]2O[C@H](CO)[C@@H](O)[C@H](O)[C@H]2O)C2C(C)C(=O)CC12 (some centres undefined)	-1.53	inactive		
OC[C@H]1O[C@@H](OCCc2ccccc2)[C@H](O[C@@H]2OC[C@](O)(CO)[C@H]2O)[C@@H](O)[C@@H]1O	-4.58	inactive		
COC(=O)C1=CO[C@@H](O[C@@H]2O[C@H](CO)[C@@H](O)[C@H](O)[C@H]2O)[C@@H]2C(CO)=CC[C@H]12	0	inactive		
C[C@@H]1O[C@@H](O[C@H]2[C@H](O[C@H]3CC[C@@]4(C)C(CC[C@]5(C)C4CC=C4[C@@H]6CC(C)(C)CC[C@]6(C(=O)O[C@@H]6OC[C@H](O)[C@H](O)[C@H]6O[C@@H]6O[C@@H](C)[C@H](O[C@@H]7O[C@H](CO)[C@@H](O)[C@H](O)[C@H]7O)[C@H](O)[C@H]6O)[C@H](O)C[C@]45C)C3(C)C)O[C@H](CO)[C@@H](O[C@@H]3OC[C@@H](O)[C@H](O)[C@H]3O)[C@@H]2O)[C@H](O)[C@H](O)[C@H]1O (some centres undefined)	-2.29		-18.4% [at 11.2 µM]	
COc1cc2c(cc1O)C1(OC)Cc3ccc4c(c3C1N(C)CC2)OCO4 (centres undefined)	20.5	inactive		
C=C1CC[C@H]2[C@@](C)(CCC(O)[C@@]2(C)CO)[C@@H]1CCC1=CCOC1=O (some centres undefined)	-11.5	inactive		
COc1cc([C@H]2OC[C@]3(OC(C)=O)[C@@H](c4ccc(O[C@@H]5O[C@H](CO)[C@@H](O)[C@H](O)[C@H]5O)c(OC)c4)OC[C@H]23)ccc1O	-3.82	inactive		
CNCc1cc(-c2ccccc2F)n(S(=O)(=O)c2cccnc2)c1	12.5	inactive		
CC(/C=C/C1(O)C2(C)COC1(C)CC(=O)C2)O[C@@H]1O[C@H](CO)[C@@H](O)[C@H](O)[C@H]1O (some centres undefined)	2.68	inactive		
NC(=O)c1ccc(OCC2NC(=O)C3CCCN3C2=O)cc1 (centres undefined)	-12.2	inactive		
CN1CCCC1Cc1c[nH]c2ccc(CCS(=O)(=O)c3ccccc3)cc12 (centres undefined)	24.3	inactive		
O=C(OC[C@H]1O[C@H](O[C@]2(CO)O[C@H](CO)[C@@H](O)[C@@H]2O)[C@H](O)[C@@H](O)[C@@H]1O)c1ccccc1	0.763	inactive		
O=C(O[C@H]1[C@@H]2C[C@@H]3OC[C@](O)([C@@H]1Cl)[C@H]2C(O[C@@H]1O[C@H](CO)[C@@H](O)[C@H](O)[C@H]1O)O3)c1ccc(O)c(O)c1 (some centres undefined)	-22.1	inactive		
COc1ccc([C@@H]2OC[C@H]3[C@@H]2CO[C@@H]3c2ccc(OC3OC(CO)C(O)C(O)C3O)c(OC)c2)cc1OC (some centres undefined)	10.7	inactive		
COc1cc(C[C@H]2COC(=O)[C@@H]2Cc2ccc(O)c(OC)c2)ccc1O	-18.8	inactive		
CC1CCC2(O1)C(C)(C)CC(O[C@@H]1O[C@H](CO[C@@H]3OC[C@](O)(CO)[C@H]3O)[C@@H](O)[C@H](O)[C@H]1O)CC2(C)O (some centres undefined)	1.79	inactive		
COC(=O)C1=CO[C@@H](O[C@@H]2O[C@H](CO[C@@H]3O[C@H](COC(=O)/C=C/c4cc(OC)c(O)c(OC)c4)[C@@H](O)[C@H](O)[C@H]3O)[C@@H](O)[C@H](O)[C@H]2O)[C@@H]2C(CO)=CC[C@H]12	-14.3	inactive		
O=C(/C=C/c1ccccc1O)O[C@@H]1O[C@H](CO)[C@@H](O)[C@H](O)[C@H]1O	0	inactive		
C=C[C@@]1(C)C=C2C(=O)C(O)=C3[C@](C)(C(=O)O)CC[C@@H]4C[C@]34[C@]2(O)C(=O)C1		inactive		6.59 µM (active)
COc1cc(/C=N\NC(=O)c2ccc3c(c2)OCO3)ccc1OCc1ccccc1	2.39	inactive		
